The values below come from ChEMBL document CHEMBL3988442, “University of Dundee, Small-Polar-MMV Screening Library” (2021).

Each structure is given as a SMILES string.

The target in experiment [1] is T1, Aspartate--tRNA(Asp/Asn) ligase (Mycobacterium tuberculosis (strain ATCC 25618 / H37Rv)) (UniProt P9WFW3). Further: in the data most compounds retested in dose-response had high values.
T1 sequence (whole entry): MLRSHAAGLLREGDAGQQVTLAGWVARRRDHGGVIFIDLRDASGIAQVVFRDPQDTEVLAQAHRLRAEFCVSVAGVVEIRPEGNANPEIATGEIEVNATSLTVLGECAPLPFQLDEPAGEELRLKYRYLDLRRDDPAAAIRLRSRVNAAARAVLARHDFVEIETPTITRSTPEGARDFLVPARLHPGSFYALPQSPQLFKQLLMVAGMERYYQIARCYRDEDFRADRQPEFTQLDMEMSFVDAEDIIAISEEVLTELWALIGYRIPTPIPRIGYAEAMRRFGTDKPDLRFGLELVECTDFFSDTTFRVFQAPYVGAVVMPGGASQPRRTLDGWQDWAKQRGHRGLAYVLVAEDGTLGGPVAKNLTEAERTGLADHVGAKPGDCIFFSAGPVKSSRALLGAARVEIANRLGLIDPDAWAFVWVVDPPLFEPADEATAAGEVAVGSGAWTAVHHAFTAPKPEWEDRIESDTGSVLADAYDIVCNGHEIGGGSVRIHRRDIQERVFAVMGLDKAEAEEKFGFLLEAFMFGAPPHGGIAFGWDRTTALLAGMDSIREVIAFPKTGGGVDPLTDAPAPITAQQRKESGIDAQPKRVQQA
Kind of experiment: Assay for Asp RNA synthetase-1 from Mycobacterium tuberculosis. It is filed as functional. Set-up: scale not given: direction of the effect not stated beside the values. As to conditions: 30 µM.

Experiment [2] deals with Shiga toxin 2 (Escherichia coli O157:H7) (UniProt P09385+P09386). Kind of experiment: E. coli 0.157:H7 Shiga Toxin SOP - stx2 screening assay. As to conditions: 30 µM. It is filed as functional. Set-up: scale not given: direction of the effect not stated beside the values.

Consider `Cc1ccc(CN(Cc2c[nH]cn2)C2CC(C)(C)NC(C)(C)C2)o1`, for which the Percent Effect is -1.68% in experiment [1] and 7.12% in experiment [2].
For `Cn1cnc2c1C(COCC1CC1)CN(C(=O)Cc1ccsc1)C2` (centres undefined), the Percent Effect in experiment [1] was 0.364%; in experiment [2], -17.9%.
On the same counts, the results for `CCN(CCn1cccn1)Cc1nc(-c2cccs2)oc1C` are -0.251% and 7.38%.
On the same counts, the results for `CN(Cc1cccc(O)c1)CC1CCCN(CCc2ccc(Cl)cc2)C1` (centres undefined) are 4.47% and -33.8%.
For the compound `O=C(CN1CC(n2cccn2)C1)NCCCc1ccccc1`, the Percent Effect in experiment [1] was 0%; in experiment [2], -22.1%.
On the same counts, the results for `COc1ccc(CCNC(=O)NC2CCCC2)cc1OC` are 2.58% and -10.6%.
In the same order, the values of `CCc1nnc2n1CCN(Cc1ccc3c(c1)OCCO3)C2` are 4.98% and 15.5%.
For `CN(CC1CCCO1)C1CCN(CCc2ccccn2)CC1` (centres undefined), the Percent Effect is 3.12% in experiment [1] and -6.44% in experiment [2].
With `Fc1ccc(-c2nnc(CN3CCn4c(nnc4C4CC4)C3)o2)cc1`, the figures for the Percent Effect in experiment [1] and in experiment [2] were 3.19% and -26.1%, respectively.
On the same counts, the results for `CC(=O)N1CCC2(CC1)CC[C@@]1(C(=O)N(C)C)CN(S(C)(=O)=O)C[C@@H]21` are -1.99% and -10.1%.
As for `Cc1nccn1CC1CCCN1S(=O)(=O)Cc1ccccc1F` (centres undefined), the Percent Effect in experiment [1] is 1.06%; in experiment [2] it was -2.92%.
With `Cc1ccc(CN2CCC3(C2)C(=O)N(CC(C)C)c2ccccc23)s1` (centres undefined), the Percent Effect in experiment [1] is -0.155%; in experiment [2], -42.5%.
On the same counts, the results for `c1ccc2oc(N3CCCCC3Cn3cncn3)nc2c1` (centres undefined) are -2.88% and -18.7%.
Consider `CCN1C[C@@H]2[C@@H](OC)CCN(S(=O)(=O)c3ccccc3F)[C@@H]2C1`, for which the Percent Effect in experiment [1] was -3.02%; in experiment [2] it was 0.716%.
Take `COc1ccc(C2=CCN(C(=O)CN(C)CC(C)C#N)CC2)cc1` (centres undefined): the results for the Percent Effect in experiment [1] and in experiment [2] were -3.34% and -65.5%, respectively.
In the case of `Cc1ncsc1C(=O)N(C)Cc1cccc(Cl)c1`, the values for the Percent Effect in experiment [1] and in experiment [2] were -1.26% and 17.9%, respectively.
In the same order, the values of `CCN(CC)C(=O)CCc1c(C)nc2cc(O)nn2c1C` are -1.56% and -6.53%.
Consider `CN(C)S(=O)(=O)N1CC[C@]2(C[C@H](Oc3cccnc3)CO2)C1`, for which the Percent Effect in experiment [1] was 9.53%; in experiment [2] it was -27.2%.
For `Cc1ccc(-n2nnc(C(=O)Nc3cc(C)nn3C)c2C2CC2)cc1`, the Percent Effect in experiment [1] was -2.8%; in experiment [2] it was 34.4%.
Take `c1cnn(CC2CN(c3ncnc4sccc34)CCO2)c1` (centres undefined): the Percent Effect in experiment [1] is 2.38%; in experiment [2], -6.78%.
In the same order, the values of `OCC1CCCN1c1cc(N2CCN(c3ccccn3)CC2)ncn1` (centres undefined) are -3.49% and 32.6%.
On the same counts, the results for `O=C(CO)N1CCC(c2cncc(-c3cccc(Cl)c3)n2)CC1` are 4.78% and -9.28%.
In the same order, the values of `CCN1C(=O)CCCC12CCCN(C(=O)c1conc1C)C2` (centres undefined) are -4.46% and 1.9%.
For the compound `CC(C)NC(=O)C(c1ccccc1)N1CCn2c(nnc2C2CC2)C1` (centres undefined), the Percent Effect in experiment [1] was -1.48%; in experiment [2], 13%.
On the same counts, the results for `Cc1nc(CN2CCCC(NCCOCC(F)(F)F)C2)no1` (centres undefined) are -8.65% and -8.56%.
For the compound `CN(C)CC1CN(c2cnc3ccccc3n2)CCO1` (centres undefined), the Percent Effect was -3.4% in experiment [1] and -17.5% in experiment [2].
On the same counts, the results for `Cc1cccc(C)c1OCCC(=O)N1CCC(c2nncn2C)CC1` are -2.43% and -9.22%.
On the same counts, the results for `Cc1cc(C2CCCN(CCCS(=O)(=O)c3ccccc3)C2)n[nH]1` (centres undefined) are 3.14% and 4.75%.
On the same counts, the results for `CCc1cccc(N2CCC(NC(=O)c3ccc(=O)[nH]n3)CC2)c1` are 3.83% and -1.12%.
For `Cc1cc(C(=O)N2CCN(C(=O)Cc3ccccn3)CC2)c(C)s1`, the Percent Effect in experiment [1] was 2.55%; in experiment [2], 7.06%.
In the same order, the values of `CC(C)N1CC(C(=O)NCCc2csc(-c3ccncc3)n2)CC1=O` (centres undefined) are 2.56% and -26.5%.
As for `CCOCCOc1ccccc1C(=O)N1CCCC(c2ncc[nH]2)C1` (centres undefined), the results for the Percent Effect in experiment [1] and in experiment [2] were 7.07% and -32.6%, respectively.
As to `CC(C)NC(=O)[C@@H]1C[C@H](N)CN1C(=O)c1cc2c([nH]c1=O)CCCC2`, the Percent Effect is 2.4% in experiment [1] and -1.55% in experiment [2].
In the same order, the values of `Cc1ccc(CN2CCCC3(COCCN(Cc4c[nH]nn4)C3)C2)o1` (centres undefined) are 4.69% and -4.03%.
Turning to `Cn1ccc(C(=O)N2CCC(Cc3cnc4[nH]ccc4c3)CC2)n1`, the Percent Effect in experiment [1] is 0.283%; in experiment [2] it was 19.7%.
Turning to `COc1cccc(CN2CCC(c3nccn3C(C)C)CC2)c1`, the Percent Effect was 1.9% in experiment [1] and -26.4% in experiment [2].
As for `COCC(=O)N1CCN(Cc2coc(-c3cccc(F)c3)n2)CC1`, the Percent Effect in experiment [1] is -1.18%; in experiment [2] it was 16.9%.
